Measurements as given in PubChem BioAssay (EPA / NIEHS).
Active and inactive are the calls of the source. Rule for the calls: active = hit-call score of the fitted dose curve at least 0.9, where 1 is the maximum; inconclusive = response in the unintended direction; inactive = score below 0.9.

These compounds were tested on DIO3 (gene 1735) (assay: CCTE_GLTED_hDIO3: CCTE's human Deiodinase 3 (DIO3) Inhibition Assay, Great Lakes Toxicology and Ecology Division (GLTED) Lab (AID 2284055);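 for AC50: potency is for inhibition seen as loss of released iodide signal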).
Description: CCTE_GLTED_hDIO3 is a cell-free, single-readout assay designed to test the inhibitory activity of chemicals toward human iodothyronine Deiodinase type 3 (DIO3) enzyme. Enzyme is incubated in presence of test chemical for 3 hours during which uninhibited enzyme liberates free iodide from substrate. Free iodide is measured in a second step using the Sandell-Kolthoff method.CCTE_GLTED_hDIO3 is the assay component measured from the CCTE_GLTED_hDIO3 assay. It is designed to make measurements of enzyme activity, a form of enzyme reporter, as detected with absorbance signals by spectrophotometry.Data from the assay component CCTE_GLTED_hDIO3 was analyzed into 1 assay endpoint. This assay endpoint, CCTE_GLTED_hDIO3, was analyzed in the positive analysis fitting direction relative to DMSO as the negative control and baseline of activity. Using a type of enzyme reporter, loss-of-signal activity can be used to understand changes in the enzymatic activity as they relate to the gene DIO3. Furthermore, this assay endpoint can be referred to as a primary readout, because the performed assay has only produced 1 assay endpoint. To generalize the intended target to other relatable targets, this assay endpoint is annotated to the 'deiodinase' intended target family, where the subfamily is 'deiodinase Type 3'.
[…] assay, developed at Great Lakes Toxicology and Ecology Division (GLTED) within the EPA's Center for Computational Toxicology and Exposure (CCTE), is designed to test the chemicals' ability to inhibit DIO3. Assay uses human deiodinase type 3 (DIO3) enzyme produced with adenovirus expression system. Assay is based on iodide release measured by the Sandell-Kolthoff method and is run in 96-well plate format with assay plates run in triplicate (n=3). The method used for the deiodinase assay was largely based on Renko et al. (2012, 2015). These works describe the utilization of the SK reaction to measure deiodinase-liberated iodide in a 96-well-plate format. The SK reaction is based on the reduction of the yellow-colored cerium IV to the non-colored cerium III by arsenic, with the rate of this reaction increased in the presence of iodide in a concentration-dependent manner (Sandell and Kolthoff, 1937). Iodinated test chemicals can interfere as competitive inhibitors, or if the stock chemical has contaminating free-iodide present. Other chemicals, e.g.: nitrite, iron, and thiocyanate can interfere with the Sandell-Kolthoff reaction (see Sandell and Kolthoff, 1937).

Row | SMILES | AC50 | outcome
1 | NCc1cccc(C2CCN(C(=O)c3ccc(C#Cc4ccccc4F)o3)CC2)c1 | 23.3 µM (active) | 
2 | O=CCCCC=O | 9.03 µM (active) | 
3 | CCN(CC)C(=O)c1cc(S(=O)(=O)Cc2ccccc2)c(N2CCC(c3ccccc3)CC2)cc1N(CC)CCN(C)C | 53.4 µM (active) | 
4 | CN(C)C(=O)C1(N2CCCCC2)CCN(CC[C@@]2(c3ccc(Cl)c(Cl)c3)CN(C(=O)c3ccccc3)CCO2)CC1 |  | inactive
5 | CC(C)(C)c1csc(-c2cc3cc(OCc4ccccc4CC(=O)O)ccc3o2)n1 | 148 µM (active) | 
6 | CC(C)(C)c1cc(/C=C2\SC(N)=NC2=O)cc(C(C)(C)C)c1O | 19.9 µM (active) | 
7 | CN(C)c1ccc(C(=C2C=CC(=[N+](C)C)C=C2)c2ccc(N(C)C)cc2)cc1 | 22.6 µM (active) | 
8 | CCOC(=O)O[C@H](C)OC(=O)c1ccc2c(c1)cc(C(=O)NC1CCN(C(C)C)CC1)n2Cc1cc(-c2ccc(Cl)s2)on1 | 1.16 µM (active) | 
9 | CCCCCCCCCCCC[N+](C)(C)C | 119 µM (active) | 
10 | CCCCCCCCCCCCO | 82.6 µM (active) | 
11 | CCCCCCCCCCCO | 152 µM (active) | 
12 | CC(C)(c1cc(Br)c(O)c(Br)c1)c1cc(Br)c(O)c(Br)c1 | 37.8 µM (active) | 
13 | CCCCCCCCOC(=O)c1cc(O)c(O)c(O)c1 | 76.5 µM (active) | 
14 | OC12N=C(c3ccccc3)SC1Cc1cc(Cl)ccc12 (stereo unspecified) | 86.5 µM (active) | 
15 | NC(=O)c1nc(-c2cccc(-c3cc(F)ccc3OCC(F)(F)C(F)(F)F)c2)n[nH]1 | 182 µM (active) | 
16 | CN(C[C@@H](CC[N+]12CCC(C3CCCCC3)(CC1)CC2)c1ccc(Cl)c(Cl)c1)C(=O)c1cc(C(F)(F)F)cc(C(F)(F)F)c1 | 81.9 µM (active) | 
